Tests used:
[1] = tested on: Human papillomavirus type 1a protein E7 (residues 44-93); test: small molecules binding HPV E7 44-93 – biochemical, small-molecule microarray, residues 44-93, 635 nm fluorescence, primary screen (AID 1108); settings: fluorescence 635 nm, higher = more signal;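 further: E7 fragment applied at 1 µg/mL in TBST for 1 h at 4 C; score combines spot fluorescence with its signal to noise ratio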
[2] = hepatitis C replication reporter changes, two-sided – Huh7 cells, luciferase reporter, HCV replication inhibitor project, primary screen (AID 1109); settings: Huh7 HCV replicon luciferase reporter, 48 h; higher = more signal;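 further: huh7 hepatoma cells harbouring a luciferase neomycin HCV replicon reporter; luciferase luminescence as measure of HCV replicon replication; test concentration not given here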
[3] = target: Left-right determination factor 2 (Homo sapiens) (UniProt O00292); test: small molecules binding LEFTY2 protein – biochemical, small-molecule microarray, 635 nm fluorescence scan, primary screen (AID 1110); settings: higher = more signal
Sequence of Left-right determination factor 2 (Homo sapiens) (O00292 whole entry, looked up): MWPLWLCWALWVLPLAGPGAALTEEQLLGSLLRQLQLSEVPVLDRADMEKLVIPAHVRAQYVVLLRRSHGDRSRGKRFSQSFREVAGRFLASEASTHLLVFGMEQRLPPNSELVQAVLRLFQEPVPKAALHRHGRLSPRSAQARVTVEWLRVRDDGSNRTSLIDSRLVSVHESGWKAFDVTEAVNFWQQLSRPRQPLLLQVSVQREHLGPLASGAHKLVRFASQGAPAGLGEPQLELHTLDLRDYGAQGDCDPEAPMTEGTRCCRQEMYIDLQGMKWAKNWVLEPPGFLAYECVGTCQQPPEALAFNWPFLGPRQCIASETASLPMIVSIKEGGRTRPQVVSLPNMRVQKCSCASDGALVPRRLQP

[4] = target: Calmodulin-1 (Homo sapiens) (UniProt P0DP23); test: small molecules binding calmodulin-1 with EGTA – biochemical, small-molecule microarray, Cy5-labelled CALM1, profiling panel (AID 1111); settings: Cy5-CALM1 binding fluorescence, higher = more signal;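 further: labelled calmodulin applied in Tris saline Tween buffer holding calcium plus EGTA and DTT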
[5] = target: Calmodulin-1 (Homo sapiens) (UniProt P0DP23); test: small molecules binding Ca-loaded calmodulin-1 – biochemical, small-molecule microarray, Cy5-labelled CALM1, plus calcium, artefact control for SMM control-protein annotation, profiling panel (AID 1112); settings: Cy5-CALM1 binding fluorescence, higher = more signal;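 further: score merges spot fluorescence with signal to noise from triplicate slides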
[6] = probe aWnt5a binding to arrayed compounds – biochemical, biotinylated probe, 635/667 nm fluorescence, primary screen (AID 1113); settings: small-molecule microarray, higher = more signal;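 further: score merges 667 nm fluorescence intensity with signal-to-noise per printed feature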
[7] = probe aShh binding to arrayed compounds – biochemical, biotinylated probe, 635/667 nm fluorescence, primary screen (AID 1114); settings: small-molecule microarray, higher = more signal;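 further: probe is biotin-labelled aShh protein from a stem cell growth factor screen; measures binding of labelled protein to compounds printed on the slide; score merges feature fluorescence at 667 nm with signal-to-noise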
[8] = probe aNog binding to arrayed compounds – biochemical, biotinylated probe, 635/667 nm fluorescence, primary screen (AID 1115); settings: small-molecule microarray, higher = more signal;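 further: probe is biotinylated aNog protein used at 0.15 µg/mL for 1 h at 4 C; z-score combines 667 nm fluorescence of each spot with its signal to noise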
[9] = target: Torsin-1A-interacting protein 1 (Homo sapiens) (UniProt Q5JTV8); test: compound microarray binding of lysate hLAP1 – cell lysate, small-molecule microarray, COS7 lysate, 635/667 nm fluorescence, primary screen (AID 1116); settings: 635 nm fluorescence, higher = more signal
Sequence of Torsin-1A-interacting protein 1 (Homo sapiens) (Q5JTV8 whole entry, looked up): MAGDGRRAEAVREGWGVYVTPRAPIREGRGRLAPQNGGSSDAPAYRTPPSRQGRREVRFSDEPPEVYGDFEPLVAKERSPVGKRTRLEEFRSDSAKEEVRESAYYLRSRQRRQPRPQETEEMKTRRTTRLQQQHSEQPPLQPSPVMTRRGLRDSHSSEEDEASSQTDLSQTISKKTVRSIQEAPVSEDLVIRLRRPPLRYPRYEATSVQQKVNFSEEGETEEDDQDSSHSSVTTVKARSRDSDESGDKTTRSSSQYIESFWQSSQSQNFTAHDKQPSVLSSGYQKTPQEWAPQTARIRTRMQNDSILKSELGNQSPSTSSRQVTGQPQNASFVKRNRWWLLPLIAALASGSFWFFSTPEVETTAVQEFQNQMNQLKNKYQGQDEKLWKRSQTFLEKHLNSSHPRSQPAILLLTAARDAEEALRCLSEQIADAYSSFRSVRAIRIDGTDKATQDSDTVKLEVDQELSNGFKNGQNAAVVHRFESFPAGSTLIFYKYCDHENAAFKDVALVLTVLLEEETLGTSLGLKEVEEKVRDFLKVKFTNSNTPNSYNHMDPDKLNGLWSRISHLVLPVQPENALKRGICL

[10] = target: Alpha-bungarotoxin (Bungarus multicinctus) (UniProt P60615); test: compounds binding labelled alpha-BTX control protein – biochemical, small-molecule microarray, Alexa647 label, 635/667 nm fluorescence, artefact control for SMM control protein annotation, profiling panel (AID 1117); settings: alpha-BTX-A647 binding fluorescence, higher = more signal
Sequence of Alpha-bungarotoxin (Bungarus multicinctus) (P60615 whole entry, looked up): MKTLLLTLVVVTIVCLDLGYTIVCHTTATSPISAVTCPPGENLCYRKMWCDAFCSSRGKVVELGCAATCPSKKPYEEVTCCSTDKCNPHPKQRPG

SMILES	composite z-score [1]	z-score [2]	composite z-score [3]	composite z-score [4]	composite z-score [5]	composite z-score [6]	composite z-score [7]	composite z-score [8]	composite z-score [9]	composite z-score [10]
NC(=O)[C@@H]1[C@H]2C(=O)O[C@H](c3ccccc3)[C@H](c3ccccc3)N2[C@H](c2ccc(O)cc2)[C@@]12C(=O)Nc1ccc(C#CC3=CCCCC3)cc12	1.42	-3.23	-0.585	0.573	0.199	0.065	1.78	1.01	0.453	0.334
COc1cc(CO)cc(I)c1O[C@H]1C=C(C(=O)NCCO)C[C@@H](N(C(=O)c2cc3ccccc3oc2=O)C2CCCCCC2)[C@@H]1O	-0.914	-0.469	-0.0138	-0.23	-0.769	-0.096	-0.349	-0.267	0.155	-0.29
COC(=O)c1c2oc(c1C(=O)OC)C(=O)NC1(CCCCC1)c1cn(nn1)C[C@H](Cc1ccccc1)NC(=O)N[C@H](CO)CC2	0.973	-0.791	0.23	0.0166	-0.396	-0.0955	-0.237	-0.321	0.227	0.531
O=C(CS)NCCCCCNC(=O)[C@@H]1C[C@@H]2C(=O)NCC(=O)N2[C@@H]1c1ccc(O)cc1	0.722	0.627	0.31	-0.0523	-0.109	-0.165	-0.0709	-0.122	-0.0104	-0.581
[N-]=[N+]=Nc1ccccc1C[C@]1(C(=O)NCc2ccccc2)N=C(c2ccc(OCCCO)cc2)O[C@H]1c1ccccc1N=[N+]=[N-]	1.42	-2.34	-0.366	1.99	0.177	0.164	0.149	-0.237	1.02	1.48
CC(C)NC(=O)[C@@H]1c2ccccc2C(=O)N(C(C)C)[C@H]1c1ccc(CO)cc1	1.42	-0.152	-0.597	-0.639	-0.128	-0.228	-0.291	-0.196	1.69	-0.558
CC(c1ccccc1)C(O)C1C=CC2C(=O)N(c3ccccc3)C(=O)C2N1Nc1ccccc1 (stereo not given)	1.5	-2.44	-0.0093	1.5	0.993	-0.0758	-0.0702	1.44	1.11	1.98
CCCC[C@@H]1C[C@H]1[C@@H](NC(=O)c1cccnc1)c1ccc(Cl)cc1	-1.05	-2.14	-2.99	0.867	1.69	-0.191	-0.509	0.526	-0.553	-1.36
CCCC=C(CCC)[C@@H](NC(=O)OCC(C)C)c1ccccc1	0.861	-1.18	-0.0453	1.65	0.438	0.806	0.717	1.99	0.226	0.703
CCOC(=O)C[C@H]1[C@H](OC(=O)c2ccc(-c3ccccc3)cc2)[C@@H](NC(=O)c2ccccc2)c2cc(OCCCO)ccc2N1C(=O)Cc1ccc(OC)cc1	-0.149	-1.41	0.199	0.594	0.534	-0.1	-0.147	-0.18	0.328	0.281
O=C(O)C1N=C(c2ccc(OCCCO)cc2)N(c2ccccc2)O1 (stereo not given)	1.13	-0.643	0.509	0.37	-0.218	-0.0478	-0.0769	-0.402	0.435	0.447
C=C[C@H](C)[C@@H](OC(=O)Nc1ccc(SC)cc1)c1ccc(O)c2ccccc12	1.41	-0.751	1.23	0.988	-0.0069	-0.101	-0.0553	-0.343	0.575	0.893
CCOC(=O)C1=C[C@@H](C(C)C)N(S(=O)(=O)c2ccc(C)cc2)[C@H]1c1ccccc1F	1.34	-2.04	0.605	1.74	0.0462	-0.001	0.116	0.541	1.08	1.39
CO[C@H]1O[C@H](CO)[C@@H](OC(=O)Nc2cccc(F)c2)[C@H](OC(=O)Nc2ccccc2)[C@H]1OC(=O)Nc1ccccc1	1.52	-3.16	0.238	0.183	-0.467	-0.0222	0.536	0.919	1.29	1.53
C#CCN1[C@H](/C=C/C2CC2)[C@H](Cc2ccccc2)OC(=O)[C@@H]1Cc1ccccc1	-0.306	-2.87	0.294	-0.707	-0.414	-0.164	-0.0066	-0.401	0.0223	0.106
CO[C@H]1O[C@H](CO)[C@@H](OC(=O)Nc2ccc(Br)cc2)[C@@H]2OC(=O)[C@H](Cc3cccc(Br)c3)C/C=C/C[C@@H](Cc3cccc(Br)c3)C(=O)O[C@@H]12	-0.852	-3.26	-0.402	0.404	0.609	-0.12	-0.221	-0.1	-0.284	0.386
COc1ccccc1CN1C(=O)c2ccccc2[C@@]2(Cc3ccccc3N(CCCN(C)C)C2=O)[C@@H]1c1ccc(CO)cc1	-0.0362	-1.86	0.524	-0.0574	-0.688	-0.165	-0.282	-0.273	0.0163	-0.94

SMILES	composite z-score [1]	z-score [2]	composite z-score [3]	composite z-score [4]	composite z-score [5]	composite z-score [6]	composite z-score [7]	composite z-score [8]	composite z-score [9]	composite z-score [10]
C[N+](C)(C)CCCC[C@@H]1NC(=O)[C@@H]2C[C@H](C(=O)NCCCCCCNC(=O)CS)[C@H](c3ccc(O)cc3)N2C1=O	-0.421	0.164	-0.638	-0.4	-0.281	-0.237	-0.304	-0.0721	0.958	1.33
CC(c1ccccc1)C(O)C1C=CC2C(=O)N(C)C(=O)C2N1NC(=O)OC(C)(C)C (stereo not given)	0.664	0.658	-0.0606	2.55	0.265	0.0377	-0.273	1.54	2.11	1.29
CC(C)(C)OC(=O)CC[C@@]1(C(=O)N2CCCCC2)N=C(c2ccc(OCCCO)cc2)O[C@@H]1c1ccccc1	1.44	-1.49	0.0209	1.72	-0.0506	0.168	0.476	0.414	0.774	0.873
[N-]=[N+]=Nc1ccccc1C[C@]1(C(=O)NCC(O)CO)N=C(c2ccc(OCCCO)cc2)O[C@H]1c1ccccc1 (stereo not given in full)	1.45	-0.962	-1.32	1.89	0.496	-0.0924	-0.0709	-0.492	0.954	0.903
O=C1OCC=C[C@H]2OC34C=CCN(CCN5CCOCC5)C(=O)[C@H]3N(CCO)C(=O)[C@@H]4[C@@H]12 (stereo not given in full)	0.259	0.289	-0.0919	-0.571	-0.932	-0.223	-0.321	-0.384	0.0486	-0.283
CC(=O)Nc1cc(Br)ccc1C(=O)NCc1ccccc1	1.09	-0.0162	-0.174	0.851	0.517	-0.0346	-0.16	-0.196	0.341	0.809
C=CCC(OC(C)=O)[C@@H]1[C@@H](N(Cc2ccc(-c3ccccc3)cc2)C(=O)Cc2ccc(F)cc2)c2cc(OCCCO)ccc2N1C(=O)c1ccc2ccccc2c1 (stereo not given in full)	0.0163	-0.381	-0.0251	-0.0052	0.28	-0.141	-0.221	-0.0632	0.402	-0.0517
CC(C)CN1C(=O)[C@@]2(c3ccc([N+](=O)[O-])cc3)CC(=O)N(C3CCCCC3)[C@@H]2c2ccc(CO)cc21	-1.25	-0.707	-1.69	-0.311	-0.0449	-0.208	-0.33	-0.181	-0.803	0.547
O=C1O[C@@H](c2ccccc2)[C@@H](c2ccccc2)N2[C@@H](c3ccc(OCCO)cc3)[C@]3(C(=O)Nc4ccc(C#CCCO)cc43)[C@@H](C(=O)NC[C@H](O)c3ccccc3)[C@H]12	1.4	-1.25	0.25	0.604	0.174	0.119	0.493	-0.398	1.09	1.24
CC(=O)n1cc(C(O)C2C=CC3C(=O)NC(=O)C3N2Nc2ccccn2)c2ccccc21 (stereo not given)	-0.0484	-0.75	0.0729	-0.2	-0.36	-0.124	-0.138	-0.0615	-0.19	0.751
CC(=O)NCCCC[C@@H]1NC(=O)[C@H]2C[C@@H](C(=O)NCCCCCNC(=O)CS)[C@@H](c3ccc(O)cc3)N2C1=O	0.46	-0.0987	-0.574	0.362	0.438	-0.0919	-0.0035	-0.196	0.177	0.117
CCCCC(=C=CC[C@H](O)c1cccc(OCCO)c1)C[C@H](O)c1ccccn1	-0.146	-1.05	0.258	0.481	-0.784	-0.0239	-0.13	-0.23	0.0971	-0.0891
CCN(CC)c1ccc(N2CC=CC34O[C@@H]5C=CCOC(=O)[C@@H]5[C@H]3C(=O)N(CCCCCCO)[C@@H]4C2=O)cc1 (stereo not given in full)	1.01	-1.4	-0.699	-0.333	0.48	-0.152	-0.0035	-0.248	2.01	-0.226
CCOC(=O)C1=CC[C@@H](c2ccccc2)N(S(=O)(=O)c2ccc(C)cc2)[C@H]1c1ccc(CC)cc1	1.4	-1.8	0.353	1.21	0.511	-0.0384	-0.264	0.733	0.331	0.569
[N-]=[N+]=Nc1ccccc1C[C@]1(C(=O)N2CCCCC2)COC(c2ccc(OCCCO)cc2)=N1	1.44	-2.43	-0.241	1.35	0.234	0.117	-0.217	-0.673	1.03	0.465
CCOC(=O)C[C@H]1[C@H](OC(=O)c2cc3ccccc3oc2=O)[C@@H](NC(=O)CC(C)C)c2cc(OCCCO)ccc2N1C(=O)c1ccccc1	0.886	0.186	0.371	-0.299	-0.543	0.0317	-0.0011	0.819	0.124	1.06

From PubChem BioAssay
